Results published in paper PMC10812921, “Transcriptional Coactivator BOB1 (OBF1, OCA-B) Modulates the Specificity of DNA Recognition by the POU-Domain Factors OCT1 and OCT2 in a Monomeric Configuration”.

Assays:
POU1 (OCT1 POU domain) = POU1 (OCT1 POU domain) (human, UniProt P14859 260-458); experiment: EMSA-SELEX-seq; no BOB1; 20 mM Tris-HCl pH 7.6, 140 mM NaCl, 10% glycerol, 0.5 mM EDTA, 0.05% Triton X-100, 0.1 mg/mL BSA, 0.1 mg/mL poly(dI-dC), 5 mM DTT, room temperature, 20 min; high values mean tight binding; conditions: protein: recombinant; dsDNA, one strand shown
POU1 (OCT1 POU domain), sequence (P14859 260-458): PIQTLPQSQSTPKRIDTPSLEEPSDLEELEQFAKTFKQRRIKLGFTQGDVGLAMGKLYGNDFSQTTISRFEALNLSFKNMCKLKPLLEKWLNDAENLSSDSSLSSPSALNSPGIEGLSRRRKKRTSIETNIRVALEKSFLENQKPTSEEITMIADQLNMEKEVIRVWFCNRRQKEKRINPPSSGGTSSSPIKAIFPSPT
How it was run: (§1)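 In this selection, tagged POU-domain proteins from E. coli BL21, purified under denaturing conditions and renatured, were bound to a PCR-amplified double-stranded random 35-nt library with or without coactivator protein. Reactions held 30 ng protein, 300 ng library and, where used, 28 ng coactivator protein in 20 μL Tris–HCl pH 7.6 binding buffer for 20 min at RT. Complex bands were cut from native 6% PAGE, eluted and PCR-amplified over four rounds, then Illumina-sequenced, and binding preference is the percentage of sequenced 8-mers matching a motif pattern.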

POU2 (OCT2 POU domain) = target: T1, POU2 (OCT2 POU domain) (human, UniProt P09086 175-386); experiment: as above; conditions: protein: recombinant; dsDNA, one strand shown
T1 sequence: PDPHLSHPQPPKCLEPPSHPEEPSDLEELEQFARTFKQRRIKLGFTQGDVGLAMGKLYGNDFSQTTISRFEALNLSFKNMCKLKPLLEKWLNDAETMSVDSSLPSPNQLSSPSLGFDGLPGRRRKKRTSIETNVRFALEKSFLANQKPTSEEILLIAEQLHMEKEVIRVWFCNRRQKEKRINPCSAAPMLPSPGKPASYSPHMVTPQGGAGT
How it was run: as §1

[1] = target: POU1 (OCT1 POU domain);BOB1 (OBF1, OCA-B) (human;human, UniProt P14859;Q16633 260-458;1-256, |); experiment: EMSA-SELEX-seq; with BOB1 (ternary complex band); 20 mM Tris-HCl pH 7.6, 140 mM NaCl, 10% glycerol, 0.5 mM EDTA, 0.05% Triton X-100, 0.1 mg/mL BSA, 0.1 mg/mL poly(dI-dC), 5 mM DTT, room temperature, 20 min; high values mean tight binding; conditions: protein: recombinant;recombinant; copies: 1;1; dsDNA, one strand shown
How it was run: as §1

[2] = target: T2, POU2 (OCT2 POU domain);BOB1 (OBF1, OCA-B) (human;human, UniProt P09086;Q16633 175-386;1-256, |); experiment: as above; conditions: protein: recombinant;recombinant; copies: 1;1; dsDNA, one strand shown
T2 sequence 1: T1 sequence
T2 sequence 2: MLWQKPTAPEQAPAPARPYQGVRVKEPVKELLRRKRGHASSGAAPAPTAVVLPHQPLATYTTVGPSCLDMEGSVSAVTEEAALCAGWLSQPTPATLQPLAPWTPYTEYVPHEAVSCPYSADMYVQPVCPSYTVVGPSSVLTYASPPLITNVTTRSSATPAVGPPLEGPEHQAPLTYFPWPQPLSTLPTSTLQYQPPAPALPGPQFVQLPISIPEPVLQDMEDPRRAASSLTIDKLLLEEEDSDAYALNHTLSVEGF
How it was run: as §1

Row | Sequence | binding signal (POU1 (OCT1 POU domain)) | binding signal (POU2 (OCT2 POU domain)) | binding signal [1] | binding signal [2]
1 | AAATAAAC | 0.116 % of ANNNNAAN 8-mers | 0.119 % of ANNNNAAN 8-mers | 0.142 % of ANNNNAAN 8-mers | 0.13 % of ANNNNAAN 8-mers
2 | ACCTCAAA | 0.0149 % of ANNNNAAN 8-mers | 0.0155 % of ANNNNAAN 8-mers | 0.0191 % of ANNNNAAN 8-mers | 0.0256 % of ANNNNAAN 8-mers
3 | ATGCAAAG | 1.06 % of ANNNNAAN 8-mers | 0.831 % of ANNNNAAN 8-mers | 2.22 % of ANNNNAAN 8-mers | 2.27 % of ANNNNAAN 8-mers
4 | ACGTGAAG | 0.0259 % of ANNNNAAN 8-mers | 0.0282 % of ANNNNAAN 8-mers | 0.0258 % of ANNNNAAN 8-mers | 0.0305 % of ANNNNAAN 8-mers
5 | ATATCAAG | 0.0641 % of ANNNNAAN 8-mers | 0.0552 % of ANNNNAAN 8-mers | 0.0453 % of ANNNNAAN 8-mers | 0.0479 % of ANNNNAAN 8-mers
6 | AACTAAAT | 0.0778 % of ANNNNAAN 8-mers | 0.0811 % of ANNNNAAN 8-mers | 0.0667 % of ANNNNAAN 8-mers | 0.0594 % of ANNNNAAN 8-mers
7 | ATTTCAAT | 0.238 % of ANNNNAAN 8-mers | 0.268 % of ANNNNAAN 8-mers | 0.174 % of ANNNNAAN 8-mers | 0.142 % of ANNNNAAN 8-mers
8 | AGTTTAAC | 0.04 % of ANNNNAAN 8-mers | 0.0449 % of ANNNNAAN 8-mers | 0.0375 % of ANNNNAAN 8-mers | 0.033 % of ANNNNAAN 8-mers
9 | ACATAAAG | 0.0934 % of ANNNNAAN 8-mers | 0.108 % of ANNNNAAN 8-mers | 0.0663 % of ANNNNAAN 8-mers | 0.0759 % of ANNNNAAN 8-mers
10 | AAACTAAG | 0.0484 % of ANNNNAAN 8-mers | 0.0478 % of ANNNNAAN 8-mers | 0.0636 % of ANNNNAAN 8-mers | 0.052 % of ANNNNAAN 8-mers
11 | AGTTTAAG | 0.05 % of ANNNNAAN 8-mers | 0.0656 % of ANNNNAAN 8-mers | 0.0519 % of ANNNNAAN 8-mers | 0.0504 % of ANNNNAAN 8-mers
12 | AGGGCAAA | 0.0568 % of ANNNNAAN 8-mers | 0.0466 % of ANNNNAAN 8-mers | 0.0675 % of ANNNNAAN 8-mers | 0.0462 % of ANNNNAAN 8-mers
13 | AAACGAAA | 0.0568 % of ANNNNAAN 8-mers | 0.0558 % of ANNNNAAN 8-mers | 0.0644 % of ANNNNAAN 8-mers | 0.052 % of ANNNNAAN 8-mers
14 | ACTAAAAC | 0.0233 % of ANNNNAAN 8-mers | 0.0311 % of ANNNNAAN 8-mers | 0.023 % of ANNNNAAN 8-mers | 0.0297 % of ANNNNAAN 8-mers
15 | AACATAAT | 0.134 % of ANNNNAAN 8-mers | 0.174 % of ANNNNAAN 8-mers | 0.0515 % of ANNNNAAN 8-mers | 0.071 % of ANNNNAAN 8-mers
16 | AGTAAAAG | 0.061 % of ANNNNAAN 8-mers | 0.0662 % of ANNNNAAN 8-mers | 0.0913 % of ANNNNAAN 8-mers | 0.0578 % of ANNNNAAN 8-mers
17 | ACCTTAAT | 0.0629 % of ANNNNAAN 8-mers | 0.0679 % of ANNNNAAN 8-mers | 0.0418 % of ANNNNAAN 8-mers | 0.0545 % of ANNNNAAN 8-mers

Row | Sequence | binding signal (POU1 (OCT1 POU domain)) | binding signal (POU2 (OCT2 POU domain)) | binding signal [1] | binding signal [2]
18 | AGACTAAC | 0.0153 % of ANNNNAAN 8-mers | 0.0207 % of ANNNNAAN 8-mers | 0.0156 % of ANNNNAAN 8-mers | 0.0198 % of ANNNNAAN 8-mers
19 | ACATTAAC | 0.0984 % of ANNNNAAN 8-mers | 0.115 % of ANNNNAAN 8-mers | 0.0402 % of ANNNNAAN 8-mers | 0.0363 % of ANNNNAAN 8-mers
20 | ATTCGAAC | 0.0351 % of ANNNNAAN 8-mers | 0.046 % of ANNNNAAN 8-mers | 0.0324 % of ANNNNAAN 8-mers | 0.0396 % of ANNNNAAN 8-mers
21 | AGCACAAA | 0.0256 % of ANNNNAAN 8-mers | 0.0242 % of ANNNNAAN 8-mers | 0.0277 % of ANNNNAAN 8-mers | 0.033 % of ANNNNAAN 8-mers
22 | ACCCTAAG | 0.0118 % of ANNNNAAN 8-mers | 0.0178 % of ANNNNAAN 8-mers | 0.0133 % of ANNNNAAN 8-mers | 0.0107 % of ANNNNAAN 8-mers
23 | ACGTCAAG | 0.0191 % of ANNNNAAN 8-mers | 0.0253 % of ANNNNAAN 8-mers | 0.0203 % of ANNNNAAN 8-mers | 0.0198 % of ANNNNAAN 8-mers
24 | ATTACAAC | 0.0313 % of ANNNNAAN 8-mers | 0.042 % of ANNNNAAN 8-mers | 0.0258 % of ANNNNAAN 8-mers | 0.0223 % of ANNNNAAN 8-mers
25 | AGCGTAAT | 0.0591 % of ANNNNAAN 8-mers | 0.0748 % of ANNNNAAN 8-mers | 0.0382 % of ANNNNAAN 8-mers | 0.0611 % of ANNNNAAN 8-mers
26 | AAAGGAAC | 0.0435 % of ANNNNAAN 8-mers | 0.0443 % of ANNNNAAN 8-mers | 0.0476 % of ANNNNAAN 8-mers | 0.0371 % of ANNNNAAN 8-mers
27 | AACGCAAT | 0.0347 % of ANNNNAAN 8-mers | 0.0351 % of ANNNNAAN 8-mers | 0.0242 % of ANNNNAAN 8-mers | 0.0314 % of ANNNNAAN 8-mers
28 | AAAGTAAA | 0.0988 % of ANNNNAAN 8-mers | 0.0714 % of ANNNNAAN 8-mers | 0.114 % of ANNNNAAN 8-mers | 0.0759 % of ANNNNAAN 8-mers
29 | ACGATAAA | 0.037 % of ANNNNAAN 8-mers | 0.0432 % of ANNNNAAN 8-mers | 0.0324 % of ANNNNAAN 8-mers | 0.0487 % of ANNNNAAN 8-mers
30 | ATAATAAC | 0.0873 % of ANNNNAAN 8-mers | 0.101 % of ANNNNAAN 8-mers | 0.0496 % of ANNNNAAN 8-mers | 0.0603 % of ANNNNAAN 8-mers
31 | ATTTCAAC | 0.0416 % of ANNNNAAN 8-mers | 0.0414 % of ANNNNAAN 8-mers | 0.041 % of ANNNNAAN 8-mers | 0.0429 % of ANNNNAAN 8-mers
32 | ACAACAAA | 0.0301 % of ANNNNAAN 8-mers | 0.0265 % of ANNNNAAN 8-mers | 0.0371 % of ANNNNAAN 8-mers | 0.0248 % of ANNNNAAN 8-mers
33 | AGGAGAAT | 0.0789 % of ANNNNAAN 8-mers | 0.0771 % of ANNNNAAN 8-mers | 0.0624 % of ANNNNAAN 8-mers | 0.0702 % of ANNNNAAN 8-mers
34 | ACACGAAC | 0.0114 % of ANNNNAAN 8-mers | 0.0167 % of ANNNNAAN 8-mers | 0.0121 % of ANNNNAAN 8-mers | 0.0124 % of ANNNNAAN 8-mers
